Assay outcomes from PubChem.
MCF10A rereplic: inducers of DNA re-replication in MCF 10A breast cells; MCF 10A DNA re-replication, Hoechst nuclear intensity, 48 h; Potency, µM (doses to about 46.1 µM), usual class: activators; hit rate 2.9% among 350,000; also: nearly all actives have a fitted effect of over 50% in size
KB-3-1 cytotox: kills parental KB-3-1 adenocarcinoma cells; KB-3-1 viability, CellTiter-Glo ATP luminescence, 72 h; Potency, µM (highest dose often 46.1 µM), most hits filed as cytotoxic; hit rate 1.4% among 400,000; AID 1347075; also: nearly all actives have a fitted effect of over 60% in size
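Here the drug-naive KB-3-1 line serves as comparator for MDR sub-line selectivity; cells received compound titrations, 72 h at 37 °C, then CellTiter-Glo readout.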
ELG1 DNA repair: ELG1-dependent DNA repair inhibition | hit rate 2.3% among 330,000 | Potency, µM (series often up to 46.1 µM), usual class: inhibitors | AID 504467 | HEK293T ELG1-luciferase reporter, luminescence, 16 h; DNA damage induced by 5-fluorouridine; also: nearly all actives have a fitted effect of over 55% in size
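DMSO vehicle served as the neutral condition. Each well held 2,000 cells given 5-fluorouridine plus compound; after 16 hr at 37 °C/5% CO2, ONE-Glo was added and luciferase measured 30 min later.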
KB-V1 MDR tox: KB-V1 MDR subline cytotoxicity. KB-V1 MDR cells viability, CellTiter-Glo, 72 h. Potency, µM (series often up to 46.1 µM), most hits filed as cytotoxic. hit rate 3.4% among 400,000; also: nearly all actives have a fitted effect of over 60% in size
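In this primary screen, KB-V1 cells overexpressing P-gp are incubated with library compounds (lowest to highest concentration) for 72 h at 37 degrees C before a luminescent ATP viability read.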
SW480 rereplic: induces DNA re-replication in SW480 colon adenocarcinoma cells | SW480 DNA re-replication, Hoechst DNA content imaging, 48 h | Potency, µM (series often up to 46.1 µM), usual class: activators | AID 624297 | hit rate 1.8% among 340,000; also: nearly all actives have a fitted effect of over 55% in size
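Quantitative HTS format with DMSO vehicle controls; 48 hr drug incubation at 37 C, then 40 min Hoechst staining and scanning imager measurement at 405 nm excitation.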
Of the large screens only hits and unclear results are named; the others gave an inactive call; ! = a repeat was not active. Sampled rows, rich in hits. Any-hit rate of the full collection: about 8.1%. Calls follow the shape of the dose curve; as a rule, active = well fitted curve in the direction sought with a large enough effect; inconclusive = small, poorly fitted or top-dose-only effect, or another doubt; inactive = no such curve, though single readings can be large; an effect the other way counts as inactive or inconclusive.

N#C/C(=N\Nc1ccc(Cl)cc1)C(N)=S	MCF10A rereplic inconclusive, ELG1 DNA repair 9.2µM
O=C(CCCn1c(=S)[nH]c2cc3c(cc2c1=O)OCO3)N1CCN(c2ccc(F)cc2)CC1	ELG1 DNA repair 16.4µM
O=C1c2ccccc2C(=O)C12OC2c1ccc(Cl)cc1Cl (stereo not drawn)	MCF10A rereplic 12µM, KB-3-1 cytotox inconclusive, KB-V1 MDR tox inconclusive, SW480 rereplic inconclusive
CCOC(=O)c1c(Nc2cc(C)cc(C)c2)nnc(-c2ccccc2)c1-c1ccccc1	none (no result: MCF10A rereplic, ELG1 DNA repair, SW480 rereplic)
CCOc1ccc(NC(=O)CN2CCN(CC(=O)Nc3ccccc3OC)CC2)cc1	ELG1 DNA repair inconclusive
Cc1ccc2c(C)nc(Nc3nc(CSc4nc5ccccc5s4)cc(=O)[nH]3)nc2c1	none (no result: ELG1 DNA repair)
Cn1nc(C(F)(F)F)cc1C(=O)Nc1ccc(-c2ccno2)cc1	ELG1 DNA repair 13µM
CC(=O)N1c2ccc(S(=O)(=O)N3CCC(C(=O)NCc4ccc(Cl)cc4)CC3)cc2CC1C (stereo not drawn)	MCF10A rereplic 23µM, KB-3-1 cytotox inconclusive, ELG1 DNA repair 10µM, SW480 rereplic inconclusive
Cc1ccc(N2C(=O)c3ccc(C(=O)N4CCN(Cc5ccccc5)CC4)cc3C2=O)cc1	none
CCOc1ccc(OCC)c(-c2c(=O)n(OCc3ccccc3C(=O)OC)c3ccccc3[n+]2[O-])c1	ELG1 DNA repair inconclusive, KB-V1 MDR tox 3.7µM
CSc1ccc(/C=C/C(=O)c2c(O)cc(C)oc2=O)cc1	MCF10A rereplic inconclusive, KB-3-1 cytotox inconclusive, ELG1 DNA repair inconclusive, SW480 rereplic 18.4µM
CC(C)Cn1c2c(c(O)c(C(=O)Nc3nccs3)c1=O)CCCC2	KB-3-1 cytotox inconclusive, ELG1 DNA repair inconclusive, KB-V1 MDR tox 7.3µM, SW480 rereplic inconclusive
CC1(C(=O)NS(=O)(=O)c2cccc(Cl)c2)CCN1C(=O)COc1ccc(Cl)cc1 (stereo not drawn)	none (no result: MCF10A rereplic, ELG1 DNA repair, SW480 rereplic)
COc1cc(OC)c2c(-c3ccccc3)cc(=O)oc2c1	none
CC(Cc1ccccc1)NC(=O)CCNNC(=O)c1ccncc1 (stereo not drawn)	none (no result: MCF10A rereplic, ELG1 DNA repair, SW480 rereplic)
CC(C)=C(C)c1cc2nc(NCCCN(C)C)n(C)c(=O)c2s1	none (no result: MCF10A rereplic, ELG1 DNA repair, SW480 rereplic)
C[C@H](NC(=O)c1nc[nH]c1C(=O)N[C@@H](CCCCNC(=O)OC(C)(C)C)C(=O)OC(C)(C)C)c1ccccc1	KB-3-1 cytotox inconclusive, ELG1 DNA repair inconclusive, KB-V1 MDR tox 20.6µM, SW480 rereplic inconclusive
CCOC(=O)c1c(C)c[nH]c1C	none
COc1ccccc1CN1CCN(C(=O)c2cccc3ccccc23)CC1	none (no result: ELG1 DNA repair)
COc1ccc2nc(N3C(=O)CNC3=S)sc2c1	MCF10A rereplic inconclusive, KB-3-1 cytotox inconclusive, ELG1 DNA repair inconclusive, KB-V1 MDR tox 5.8µM
CCOc1cccc(NC(=O)/C(C#N)=C\c2cccnc2)c1	none
O=S(=O)(c1ccc(NC(=S)NN=Cc2ccccc2O)cc1)N1CCCCC1	KB-V1 MDR tox 7.3µM, SW480 rereplic inconclusive (no result: ELG1 DNA repair)
O=C(c1ccco1)N(CCCN1CCOCC1)c1nc(-c2ccc(F)cc2)cs1	ELG1 DNA repair 9.2µM, KB-V1 MDR tox inconclusive, SW480 rereplic inconclusive
CC(C)(C)c1ccc(C(=O)N2CCN(CCNC(=O)C(=O)NCc3ccc(Cl)cc3)CC2)cc1	MCF10A rereplic inconclusive, KB-3-1 cytotox inconclusive, ELG1 DNA repair 12µM, SW480 rereplic inconclusive
Cc1ccccc1NC(=O)CN1C(=O)N/C(=C\c2ccccc2OCc2ccc(C(=O)O)cc2)C1=O	none
CCOC(=O)C(CC(=O)O)=C(c1ccccc1)c1ccccc1	none
CCn1c(/C=C/c2ccc(F)cc2)nc2ccccc2c1=O	KB-3-1 cytotox inconclusive, SW480 rereplic inconclusive
CC1CCN(CCc2nc3cc(NC(=O)COc4ccc(Cl)cc4)ccc3n2C)CC1	MCF10A rereplic 16µM, KB-3-1 cytotox inconclusive, SW480 rereplic 18µM
CCCCCCCCCCCCCCCC(=O)OC(CC(=O)O)C[N+](C)(C)C (stereo not drawn)	KB-3-1 cytotox 3.7µM, ELG1 DNA repair inconclusive, SW480 rereplic 0.58µM
CC(=O)Nc1ccc(CN2CCN(C3CCCC3)C(CCO)C2)cc1 (stereo not drawn)	MCF10A rereplic 2.6µM
O=C(O)c1cnc(-c2ccccc2)nc1Oc1ccc(Cl)cc1	none
Cc1sc(NC(=O)c2ccco2)c(C(c2cccnc2)N2CCCC2)c1C (stereo not drawn)	MCF10A rereplic 21µM, SW480 rereplic inconclusive
S=c1[nH]nc(-c2cc(-c3ccccc3)n[nH]2)n1/N=C/C(Br)=C/c1ccccc1	MCF10A rereplic 3.3µM, KB-3-1 cytotox 15µM, ELG1 DNA repair inconclusive, KB-V1 MDR tox inconclusive, SW480 rereplic inconclusive
COc1ccc(Cl)cc1NC(=O)Nc1cc(C)on1	ELG1 DNA repair inconclusive
CNC(C)C#Cc1ccc2sc3cccc(OC)c3c(=O)c2c1 (stereo not drawn)	MCF10A rereplic inconclusive, ELG1 DNA repair inconclusive, SW480 rereplic 7.3µM
CCCCN(C(=O)NC(=O)Nc1nc2ccc(OC)cc2s1)S(C)(=O)=O	KB-3-1 cytotox inconclusive, ELG1 DNA repair inconclusive, KB-V1 MDR tox 9.2µM, SW480 rereplic inconclusive
C[C@]12CC[C@@H]3c4ccc(O)cc4CC[C@H]3[C@@H]1CCC2OC(=O)CCC1CCCC1 (stereo partly drawn)	MCF10A rereplic 24µM, SW480 rereplic inconclusive (no result: KB-3-1 cytotox, ELG1 DNA repair, KB-V1 MDR tox)
CCOC(=O)c1cc2c(=O)n3ccccc3nc2n(CCOC)c1=NC(=O)C(C)(C)Oc1ccc(Cl)cc1	none (no result: MCF10A rereplic, ELG1 DNA repair, SW480 rereplic)
CC[C@@H](C)[C@@H]1CN([C@@H](C)CN2CCC[C@H]2CN2C(N)=NC[C@@H]2Cc2ccccc2)C(=N)N1CCc1ccc(Cl)c(Cl)c1	none
O=C(O)[C@@H]1CCCN(S(=O)(=O)c2cccc3cccnc23)C1	none
Cc1cc(Br)ccc1SCC(=O)Nc1cccnc1	ELG1 DNA repair inconclusive
CCC(C)(C)c1ccc(OCCCC[n+]2ccccc2)c(C(C)(C)CC)c1	MCF10A rereplic inconclusive, KB-3-1 cytotox 9.2µM, ELG1 DNA repair 18µM, KB-V1 MDR tox inconclusive, SW480 rereplic inconclusive
CC(=O)NC(CC(=O)Nc1cccc(S(=O)(=O)N2CCOCC2)c1)c1ccccc1 (stereo not drawn)	SW480 rereplic inconclusive
Cc1cc(C)c(NC(=O)CN2C(=O)NC3(CCCCC3)C2=O)c(Cl)c1	none
CCC(C)(C)C1CCC2(CC1)NC(=O)N(CC(=O)NCCOc1ccccc1)C2=O (stereo not drawn)	KB-3-1 cytotox inconclusive, KB-V1 MDR tox inconclusive
CNC(=O)COC(=O)/C=C/c1nc2ccccc2s1	MCF10A rereplic 0.65µM, ELG1 DNA repair inconclusive, SW480 rereplic inconclusive
COc1ccc(/C=C2\SC(=S)N(CCC(=O)N3CCCCC3)C2=O)cc1	none
O=C1OC(O)c2cccc3cccc1c23 (stereo not drawn)	none (no result: MCF10A rereplic, ELG1 DNA repair, SW480 rereplic)
O=C(c1ccncc1)c1ccc(N2CCN(C3CC(=O)N(Cc4ccccc4)C3=O)CC2)cc1 (stereo not drawn)	MCF10A rereplic inconclusive, KB-3-1 cytotox inconclusive, ELG1 DNA repair inconclusive, KB-V1 MDR tox 16µM
O=c1nc(Nc2cccc(Cl)c2)oc2cc(Cl)oc(=O)c12	MCF10A rereplic 16µM, ELG1 DNA repair inconclusive, KB-V1 MDR tox inconclusive
Cc1cc(C)c2cc(C)c3nnc(SCC(=O)NCc4ccc5c(c4)OCO5)n3c2c1	KB-V1 MDR tox 2.3µM
Cc1ccc2oc(Nc3nc(-c4ccccc4)cc(=O)[nH]3)nc2c1	MCF10A rereplic 20.6µM, KB-3-1 cytotox inconclusive, ELG1 DNA repair inconclusive, KB-V1 MDR tox inconclusive, SW480 rereplic inconclusive
CCC(C)[C@H](NC(=O)Nc1cccc(Cl)c1)C(=O)O (stereo partly drawn)	none
